Molecules are shown by their SMILES. Records with an inconclusive call do not appear. Calls of active or inactive are those of the source. Calls come from the whole dose curve; as a rule, active = well fitted curve in the direction sought with a large enough effect; inconclusive = small, poorly fitted or top-dose-only effect, or another doubt; inactive = no such curve, though single readings can be large; an effect the other way counts as inactive or inconclusive.

For assay [1], the target named is Phospholipid hydroperoxide glutathione peroxidase GPX4 (Homo sapiens) (UniProt P36969). Description: Primary qHTS Assay for Inhibitors of Recombinant Selenoprotein Glutathione Peroxidase 4 (GPX4) (AID 1845192). Note: series mostly up to about 50 µM; nearly all actives have a fitted effect of over 65% in size. The method in brief:
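GR-coupled assay: recombinant GPX4 preincubated 30 min with compound at room temperature; final 200 nM GPX4, 1 mM GSH, 0.5 mM cumene hydroperoxide, 0.5 mM NADPH, 100 nM GR, 0.01% BSA, pH 7.5 Tris. NADPH fluorescence (340/450 nm) read at 0 and 15 min.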
For orientation: In qHTS, concentration-response curves come from the screen itself.

Assay [2] in a line: Quantitative High-Throughput drug screen in 47 multiple myeloma cell lines against the NCATS MIPE library collection: EJM_DSMZ cell viability assay (AID 1918926; note: nearly all actives have a fitted effect of over 30% in size; note: potency is the fitted concentration of half-maximal effect). The method in brief: (§1)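 Inhibition of cell viability is measured here. Each line was plated at 500 cells per well, treated with MIPE 4.0 drugs, kept 48 hours at 37C, then assayed for ATP content by CellTiter-Glo luminescence.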

Assay [3] is described as follows: Quantitative High-Throughput drug screen in 47 multiple myeloma cell lines against the NCATS MIPE library collection: AMO1_DSMZ cell viability assay (AID 1918927; note: nearly all actives have a fitted effect of over 30% in size; note: potency is the fitted concentration of half-maximal effect). In short, it runs like this: as §1
Assay [4] is described as follows: Quantitative High-Throughput drug screen in 47 multiple myeloma cell lines against the NCATS MIPE library collection: ARP1_JJKsccF8 cell viability assay (AID 1918928; note: nearly all actives have a fitted effect of over 40% in size; note: potency is the fitted concentration of half-maximal effect). The method in brief: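 Myeloma cells at 500 per well in 1536-well format treated with MIPE 4.0 library by pin transfer for 48 h at 37C, 5% CO2. Viability from ATP luminescence (CellTiter-Glo), normalized to DMSO (100%) and media-only (0%) wells.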

The nature of assay [5]: Quantitative High-Throughput drug screen in 47 multiple myeloma cell lines against the NCATS MIPE library collection: FR4_PLB cell viability assay (AID 1918924; note: nearly all actives have a fitted effect of over 35% in size; note: potency is the fitted concentration of half-maximal effect). The method in brief: as §1
Assay [6] in a line: Quantitative High-Throughput drug screen in 47 multiple myeloma cell lines against the NCATS MIPE library collection: Delta47_JCRB cell viability assay (AID 1918925; note: nearly all actives have a fitted effect of over 45% in size; note: potency is the fitted concentration of half-maximal effect). In short, it runs like this: as §1

Phospholipid hydroperoxide glutathione peroxidase GPX4 (Homo sapiens), sequence (P36969 whole entry, looked up): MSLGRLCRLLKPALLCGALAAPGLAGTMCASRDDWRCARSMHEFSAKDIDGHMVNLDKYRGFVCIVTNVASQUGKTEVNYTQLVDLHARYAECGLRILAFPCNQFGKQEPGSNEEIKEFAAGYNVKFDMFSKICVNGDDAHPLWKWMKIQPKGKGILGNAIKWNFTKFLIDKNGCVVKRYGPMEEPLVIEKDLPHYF

With `CC(C)C[C@H](CC(=O)O)C(=O)N[C@@H](Cc1c[nH]c2ccccc12)C(=O)N[C@@H](C)c1ccccc1`, the Potency result in assay [1], in assay [2], in assay [3] and in assay [4] was “inactive” each time.
With `Nc1nc(F)nc2c1ncn2[C@@H]1O[C@H](COP(=O)(O)O)[C@@H](O)[C@H]1O`, the Potency in assay [5] was 1.87 µM (active).
In the case of `c1ccc2c(-c3cnn4cc(-c5ccc(N6CCNCC6)cc5)cnc34)ccnc2c1`, the Potency entry in assay [1] was “inactive”. Also, the Potency in assay [2] is 11.8 µM (active).
For `COc1ccc2c3c1OC1C[C@@H](O)C=C[C@@]31CCN(C)C2` (stereo partly specified), the Potency result in assay [5] and in assay [3] was “inactive” each time.
As to `O=C(O)c1c(Cl)c(Cl)c(Cl)c(Cl)c1-c1c2cc(I)c(=O)c(I)c-2oc2c(I)c(O)c(I)cc12`, the Potency was 14.8 µM (active) in assay [6] and 13.2 µM (active) in assay [3].
In the case of `COc1ccc(-c2oc3c(CC=C(C)C)c(OC4O[C@H](CO)[C@@H](O)[C@H](O)[C@@H]4O)cc(O)c3c(=O)c2OC2O[C@@H](C)[C@H](O)[C@@H](O)[C@@H]2O)cc1` (stereo partly specified), the Potency in assay [6] is 18.7 µM (active); in assay [3], 8.33 µM (active); in assay [4] it was 16.6 µM (active).
Take `O=C(O)c1ccc(-c2cc3cccnc3c(-c3ccc4nonc4c3)n2)cc1`: the Potency was 23.5 µM (active) in assay [6] and 18.7 µM (active) in assay [2].
Turning to `CC(=NNC(=S)N1CCC1)c1ccccn1`, the Potency result in assay [2] was “inactive”. For the same molecule, the Potency in assay [3] was 0.001 µM (active).
On to `O=C1NC(=O)C(=Cc2ccc3nccnc3c2)S1`, for which the figures for the Potency in assay [6] and in assay [4] were 6.45 µM (active) and 10.2 µM (active), respectively. The Potency entry in assay [3] is “inactive”.
`O=C(O)C=Cc1ccc(O)c(O)c1`: the Potency in assay [2] was 13.2 µM (active); in assay [4] it was 26.4 µM (active).
Take `Clc1ccc(-c2nc3sccn3c2C=NOCc2ccc(Cl)c(Cl)c2)cc1`: the Potency entry in assay [5], in assay [3] and in assay [4] was “inactive” each time.
With `Clc1ccc(COC(Cn2ccnc2)c2ccc(Cl)cc2Cl)cc1` (stereo unspecified), the Potency in assay [3] is 23.5 µM (active).
As to `NC1=N[C@@]2(c3cc(NC(=O)c4ccc(F)cn4)ccc3F)COC[C@@H]2CS1`, the Potency in assay [3] was 2.64 µM (active).
With `COc1ccc(-c2cc(=O)c3c(O)cc(O)cc3o2)cc1O`, the results for the Potency in assay [6], in assay [2] and in assay [3] were 4.69 µM (active), 4.69 µM (active) and 5.26 µM (active), respectively.
With `Clc1ccc(CCC(Cn2ccnc2)Sc2c(Cl)cccc2Cl)cc1` (stereo unspecified), the Potency in assay [6] was 23.5 µM (active); in assay [3], 14.8 µM (active).
In the case of `C=C1C(=O)OC2C=C(C)CCC=C(C)CCC12` (stereo unspecified), the Potency in assay [6] was 18.7 µM (active); in assay [3], 18.7 µM (active); in assay [4], 20.9 µM (active).
`CC1(C)Cc2c(sc(NC(=S)NC(=O)c3ccccc3)c2C(=O)O)CO1`: the Potency entry in assay [5] and in assay [3] was “inactive” each time.
As to `CCCCCN(C)CCC(O)(P(=O)(O)O)P(=O)(O)O`, in assay [2], the Potency entry is “inactive”.
As for `NC(=O)NN=Cc1ccc([N+](=O)[O-])o1`, the Potency result in assay [5] is “inactive”. For the same molecule, in assay [3], the Potency is 10.5 µM (active).
For the molecule `CC[C@@H]1C=C(C)C[C@H](C)C[C@H](OC)[C@H]2O[C@@](O)(C(=O)C(=O)N3CCCC[C@@H]3C(=O)O[C@H](C(C)=C[C@@H]3CC[C@H](Cl)[C@H](OC)C3)[C@H](C)[C@@H](O)CC1=O)[C@H](C)C[C@H]2OC`, the Potency in assay [6] is 16.6 µM (active); in assay [3] it was 9.35 µM (active).
As to `CC(=O)O[C@]1(C(C)=O)CC[C@@H]2[C@@H]3C[C@H](C)C4=CC(=O)CC[C@]4(C)[C@H]3CC[C@@]21C`, the Potency in assay [6] was 18.7 µM (active); in assay [2], 20.9 µM (active); in assay [4] it was 26.4 µM (active).
`CC=CCC=CCCC(=O)[C@H]1O[C@@H]1C(N)=O`: in assay [3], the Potency is 20.9 µM (active).
As for `C=CCc1ccc(O)c(-c2ccc(O)c(CC=C)c2)c1`, the figures for the Potency in assay [6], in assay [2] and in assay [3] were 18.7 µM (active), 23.5 µM (active) and 23.5 µM (active), respectively.
For the molecule `Nc1ncnc2c1ncn2[C@@H]1O[C@H](CO)C[C@@H]1O`, the Potency result in assay [6], in assay [2] and in assay [3] was “inactive” throughout.
For `O=c1c(-c2ccc(O)cc2)coc2cc(OC3O[C@H](CO)[C@H](O)[C@H](O)[C@H]3O)cc(O)c12` (stereo partly specified), the figures for the Potency in assay [6] and in assay [4] were 3.72 µM (active) and 18.7 µM (active), respectively. In addition, the Potency entry in assay [3] was “inactive”.
As for `COCCCCC(=NOCCN)c1ccc(C(F)(F)F)cc1`, the Potency result in assay [3] was “inactive”.
Turning to `Nc1ncnc2c1ncn2[C@@H]1O[C@@H](CO)[C@H](O)[C@H]1O`, the Potency entry in assay [6], in assay [2], in assay [3] and in assay [4] was “inactive” in each case.
As for `CCC(CC)[C@H](NC(C)=O)[C@@H]1[C@H](O)[C@@H](C(=O)O)C[C@@H]1N=C(N)N`, the Potency result in assay [6] and in assay [2] was “inactive” in each case.
For `Cc1c[nH]c(C=C2C(=O)Nc3ccccc32)c1CCC(=O)O`, the Potency entry in assay [6] is “inactive”.
Regarding `COc1ccc(-c2coc3cc(O)ccc3c2=O)cc1`, in assay [2], the Potency result is “inactive”.
On to `Cc1cc(OCCCc2c(C(=O)O)n(Cc3cccnc3)c3c(-c4c(COc5ccc(N6CCN([S+](C)(=O)[O-])CC6)cc5)nn(C)c4C)cccc23)cc(C)c1Cl`, for which the Potency in assay [6] is 18.7 µM (active). The Potency result in assay [3] is “inactive”.
Turning to `CNC(=O)c1ccccc1Sc1ccc2c(C=Cc3ccccn3)n[nH]c2c1`, the Potency in assay [6] is 3.72 µM (active); in assay [2], 23.5 µM (active); in assay [3] it was 2.64 µM (active).
`CC=C(C)C(=O)O[C@H]1C(C)=C[C@]23C(=O)[C@@H](C=C(CO)[C@@H](O)[C@]12O)[C@H]1[C@@H](C[C@H]3C)C1(C)C`: the Potency is 5.26 µM (active) in assay [6] and 18.7 µM (active) in assay [3].
Regarding `COc1cc(O)c2c(c1)C(=O)c1cc(C)cc(O)c1C2=O`, the Potency entry in assay [6], in assay [2] and in assay [4] was “inactive” throughout.
Turning to `CC[C@H]1OC(=O)[C@H](C)C(=O)[C@H](C)[C@@H](O[C@H]2O[C@H](C)C[C@H](N(C)C)[C@@H]2O)[C@](C)(OC)C[C@@H](C)C(=O)[C@H](C)[C@H]2N(CCCCn3cnc(-c4cccnc4)c3)C(=O)O[C@]12C`, in assay [3], the Potency result is “inactive”.
Consider `Cc1ccc([C@@H]2O[C@H](CO)[C@@H](O)[C@H](O)[C@@H]2O)cc1Cc1ccc(-c2ccc(F)cc2)s1`, for which the Potency in assay [6] was 20.9 µM (active); in assay [3] it was 18.7 µM (active).
As for `O=C(O)c1ccc(-c2c[nH]c3ncc(-c4ccccc4)cc23)cc1C1CCCC1`, the Potency result in assay [2] and in assay [4] was “inactive” throughout. Besides, the Potency in assay [3] was 2.96 µM (active).
With `COC(=O)C1=CO[C@@H](O)[C@@H]2C(CO)=CC[C@@H]12`, the Potency in assay [3] was 18.7 µM (active).
As to `CCC(=O)NC[C@H](Cc1ccc(OCCc2nc(-c3ccccc3)oc2C)cc1)NC(C)=CC(=O)c1ccc(C(F)(F)F)cc1`, in assay [6], the Potency entry was “inactive”. Moreover, the Potency in assay [2] was 26.4 µM (active); in assay [4] it was 23.5 µM (active).
Regarding `O=c1cc(-c2ccccc2)oc2cc(O)c(O)c(O)c12`, the Potency entry in assay [2] is “inactive”.

These data come from PubChem BioAssay (NCATS).
